{"source": "PubChem BioAssay", "note": "Values without a mark were called inactive. How the calls were made is not given here.", "data": [{"biological_target": "Pantothenate synthetase (Mycobacterium tuberculosis (strain ATCC 25618 / H37Rv)) (UniProt P9WIL5)", "sequence (P9WIL5 whole entry, looked up)": "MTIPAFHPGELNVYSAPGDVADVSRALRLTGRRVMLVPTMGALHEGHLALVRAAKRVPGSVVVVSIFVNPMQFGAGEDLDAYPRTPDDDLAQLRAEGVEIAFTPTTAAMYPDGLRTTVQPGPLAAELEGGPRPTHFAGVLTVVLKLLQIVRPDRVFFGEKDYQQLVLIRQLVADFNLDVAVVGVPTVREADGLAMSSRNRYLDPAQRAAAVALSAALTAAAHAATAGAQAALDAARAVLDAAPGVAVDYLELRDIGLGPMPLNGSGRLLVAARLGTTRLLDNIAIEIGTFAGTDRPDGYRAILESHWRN", "assay": "Recombinant Mtb pantothenate synthetase (PanC) inhibitors, coupled enzyme, confirmatory (AID 375);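 further: 0% = full reaction with vehicle and 100% = no enzyme background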", "settings": "coupled enzyme assay; at 10 µM, hits give high values", "units": {"inhibition": "%"}, "values": [{"smiles": "CN(C(=O)c1cc2sccc2n1C)C1CCCCC1", "inhibition": 6}, {"smiles": "O=C(Nc1cccnc1)c1cccc(NC(=O)c2ccco2)c1", "inhibition": 0}, {"smiles": "COc1cccc(-n2c(SCC(=O)Nc3cc(C)on3)nc3c([nH]c4ccccc43)c2=O)c1", "inhibition": 2}, {"smiles": "COc1ccc(Cc2nn3c(-c4cc(OC)c(OC)c(OC)c4)nnc3s2)cc1", "inhibition": 0}, {"smiles": "COc1ccccc1NC(=O)c1oc2ccccc2c1NC(=O)c1cc(OC)c(OC)c(OC)c1", "inhibition": 0}, {"smiles": "COc1ccc2cc(CN(Cc3ccco3)C(c3nnnn3C3CCCCC3)C(C)C)c(=O)[nH]c2c1", "note": "(stereo not given)", "inhibition": 5}, {"smiles": "CN(C)C(=O)N1CCC(C(=O)NC2CCCCCCC2)CC1", "inhibition": 0}, {"smiles": "CN(C=O)CP(=O)(O)CCN1CCCC1=O", "inhibition": 0}, {"smiles": "C[C@]12C=CC(=O)C=C1CC[C@@H]1[C@@H]2[C@@H](O)C[C@@]2(C)[C@H]1CC[C@]2(O)C(=O)COC(=O)CCC(=O)O", "inhibition": 0}, {"smiles": "CCOc1ccc(N2CC(C(=O)NCCc3ccc(OC)c(OC)c3)CC2=O)cc1", "note": "(stereo not given)", "inhibition": 0}, {"smiles": "O=C(Nc1ccccc1C(=O)N1CCN(c2ccccc2)CC1)c1ccco1", "inhibition": 0}, {"smiles": "COc1ccc(Cc2noc(-c3ccc(C)cc3)n2)cc1", "inhibition": 0}, {"smiles": "Cc1ccc(C)c2[nH]c(=O)c(CCNC(=O)c3ccc(S(=O)(=O)N(C)C)cc3)cc12", "inhibition": 0}, {"smiles": "COc1cccc(-c2nnc3sc(C4CCCCC4)nn23)c1", "inhibition": 4}, {"smiles": "O=C(CN1C(=O)c2cccc3cccc1c23)N1CCN(c2ccccc2)CC1", "inhibition": 0}, {"smiles": "COc1ccc(N2CCN(C(=O)c3c(-c4ccccc4)noc3C)CC2)cc1", "inhibition": 0}, {"smiles": "O=C(O)CCC(=O)Nc1ccc(S(=O)(=O)Nc2nccs2)cc1", "inhibition": 0}, {"smiles": "O=C(O)c1ccc(-n2nc(C(F)(F)F)c3c2-c2ccoc2CC3)cc1", "inhibition": 0}, {"smiles": "COc1ccc(N(CC(=O)Nc2ccc(F)c(Cl)c2)S(=O)(=O)c2c(C)noc2C)cc1", "inhibition": 11}, {"smiles": "CCn1nc(C(=O)O)c(=O)c2cc3c(cc21)OCO3", "inhibition": 5}, {"smiles": "C=CCn1c(SCC#N)nc2c(c1=O)C(C)(C)Cc1ccccc1-2", "inhibition": 0}, {"smiles": "O=C(NCC1COc2ccccc2O1)c1ccccc1", "note": "(stereo not given)", "inhibition": 2}, {"smiles": "c1ccc(-n2ncc3c(NC4CCCCCC4)ncnc32)cc1", "inhibition": 0}, {"smiles": "Cn1c(=O)c2c(nc(CN3CCN(c4ccccc4F)CC3)n2CCN2CCOCC2)n(C)c1=O", "inhibition": 0}, {"smiles": "O=C(CSc1nnnn1C1CCCC1)NCc1ccc2c(c1)OCO2", "inhibition": 0}, {"smiles": "COC(=O)c1nc(N)sc1-c1ccccc1", "inhibition": 0}, {"smiles": "CCCc1ccc(Oc2cn[nH]c2-c2ccc(O)c(C)c2O)cc1", "inhibition": 0}, {"smiles": "CCOc1ccc(OCC)c(NC(=O)CN2CCN(C(=O)c3ccco3)CC2)c1", "inhibition": 0}, {"smiles": "CCCOc1ccc(N2C(=O)C3ON(c4ccccc4)C(c4ccc(O)c(OC)c4)C3C2=O)cc1", "note": "(stereo not given)", "inhibition": 1}, {"smiles": "COc1ccc(-c2nnc(SCC(=O)c3cc(C)n(Cc4cccs4)c3C)o2)cc1", "inhibition": 0}, {"smiles": "CC(CN1CCCCC1)OC(=O)c1ccc(Cl)cc1Cl", "note": "(stereo not given)", "inhibition": 0}, {"smiles": "CCOC(=O)CSc1nc2sc(C)c(C)c2c(=O)[nH]1", "inhibition": 0}, {"smiles": "NS(=O)(=O)c1ccc(NC(=O)CSc2nnc(Cc3cccs3)n2-c2ccccc2)cc1", "inhibition": 1}, {"smiles": "CCN(CCNC(=O)C1CCN(S(=O)(=O)c2cccc3cccnc23)CC1)c1ccccc1", "inhibition": 1}, {"smiles": "Cc1ccc(S(=O)(=O)N2C(=O)CCC2C(=O)Nc2ccc3c(c2)OCCO3)cc1", "note": "(stereo not given)", "inhibition": 0}, {"smiles": "CS(=O)(=O)N(CC(=O)NCc1ccccn1)c1ccc2c(c1)OCCO2", "inhibition": 0}, {"smiles": "CCc1ccccc1NC(=O)CCc1nc(-c2ccc(C)cc2)no1", "inhibition": 0}, {"smiles": "COc1ccc(-c2nc(SC)n(S(=O)(=O)c3ccccc3)n2)cc1", "inhibition": 0}, {"smiles": "CN(C)c1nc(Nc2ccc(Cl)cc2)nc(OCC#N)n1", "inhibition": 6}, {"smiles": "COC(=O)c1[nH]c(C)c(/C(O)=C2\\C(=O)C(=O)N(CCN3CCOCC3)C2c2cccs2)c1C", "note": "(stereo not given)", "inhibition": 4}]}]}
